# Assay results: PubChem BioAssay (EPA / NIEHS)
# “And” between values parts separate entries of the source, which are not always exact repeats. Equal entries are not always repeated. Some compounds were tested as several samples or in several runs, with calls that do not always agree. The source made the active and inactive calls. Rule for the calls: active = hit-call score of the fitted dose curve at least 0.9, where 1 is the maximum; inactive = score below 0.9.
# Read-out: Human Leukocyte Antigen - DR isotype (HLADR), HLA-DRA (gene 3122)
# Assay: BSK_3C_HLADR: BioMAP Diversity Plus: 3C Assay for Human Leukocyte Antigen - DR isotype (HLADR) Biomarker Activity (AID 2283019)
# Conditions: primary human endothelial cells (HUVEC); actives raise or lower the signal
# Description: BSK_3C is a cell-based, multiplexed-readout assay that uses umbilical vein endothelium, a human vascular primary cell, with measurements taken at 24 hours after chemical dosing in a 96-well plate.BSK_3C_HLADR is an assay component measured in the BSK_3C assay. It measures HLA-DR antibody related to regulation of gene expression using ELISA technology.Data from the assay component BSK_3C_HLADR was analyzed into 1 assay endpoint. This assay endpoint, BSK_3C_HLADR, was analyzed with bidirectional fitting relative to DMSO as the negative control and baseline of activity. Using a type of binding reporter, gain or loss-of-signal activity can be used to understand changes in the signaling as they relate to the gene HLA-DRA. Furthermore, this assay endpoint can be referred to as a primary readout, because this assay has produced multiple assay endpoints where this one serves a signaling function. To generalize the intended target to other relatable targets, this assay endpoint is annotated to the cell adhesion molecules intended target family, where the subfamily is MHC Class II.
# The levels of cell surface (or secreted, indicated by the prefix "s") biomarker endpoints were measured by ELISA. Overt cytotoxicity to cells in confluent adherent cultures (all systems other than the BT system) was assessed by measuring total protein levels using sulforhodamine B (SRB) staining in parallel cultures at the time of biomarker measurements, indicated as SRB endpoints. For proliferation assays for adherent cell types, individual cell types are cultured at sub-confluence and relative cell numbers quantified by SRB staining at time points optimized for each system (48 h: 3C and CASM3C systems; 72 h: BT and HDF3CGF systems; 96 h: SAg system). SRB was performed by staining cells with 0.1% SRB after fixation with 10% TCA and reading wells at 560 nm.Viability and proliferation of PBMC (T cells) was quantified by Alamar Blue reduction for the SAg and BT systems. For PBMC viability (referred to as PBMC Cytotoxicity within the assay endpoint names), cells were plated (75,000/well in a 96-well plate) and then chemical samples added for 1 h before addition of activators, SEB and TSST-1 (20 ng/mL final concentration each). Cells were incubated for 90 h. Then, Alamar Blue (20 uL/well) (Invitrogen, Cat DAL1100) was added for 6 h, and the plates were read with a fluorescence microplate reader at 546/580 nm (excitation/emission). For PBMC proliferation, cells were plated and activated as above but incubated for only 16 h prior to addition of Alamar Blue. Plates were read after 6 h.
Compound,AC50,outcome
CCN(CCO)S(=O)(=O)C(F)(F)C(F)(F)C(F)(F)C(F)(F)C(F)(F)C(F)(F)C(F)(F)C(F)(F)F,42.6 µM (active) and 20.2 µM (active),–
O=C=Nc1cccc2c(N=C=O)cccc12,–,inactive
FC(F)(F)C(F)(F)C(F)(F)C(F)(F)C(F)(F)C(F)(F)C(F)(F)CCI,–,inactive
O=S(=O)(Cl)C(F)(F)C(F)(F)C(F)(F)C(F)(F)C(F)(F)C(F)(F)C(F)(F)C(F)(F)F,–,inactive
O=C=NCc1cccc(CN=C=O)c1,–,inactive
CCN(CC)c1ccc2c(c1)Oc1cc(N(CC)CC)ccc1C21OC(=O)c2ccccc21,10 µM (active),–
CC1=CC2C3C=CC(C3)C2C1C (stereo not given),–,inactive
O=C1C=CC(=O)N1c1ccc(Cc2ccc(N3C(=O)C=CC3=O)cc2)cc1,5.74 µM (active),–
O=C(F)C1(F)C(F)(F)C(F)(F)C(F)(F)C(F)(F)C1(F)F,–,inactive
Cc1cnccn1,–,inactive
NC(=O)C(F)(F)C(F)(F)C(F)(F)C(F)(F)C(F)(F)C(F)(F)C(F)(F)F,–,inactive
C[C@]12CC[C@H]3C(=CCc4cc(O)ccc43)[C@@H]1CCC2=O,20 µM (active),–
C=CC(=O)OCC(F)(F)C(F)(F)C(F)(F)C(F)(F)C(F)(F)C(F)(F)C(F)(F)C(F)F,–,inactive
Cc1cc(C)c(O)c(C(C)(C)C)c1,15.8 µM (active),–
Cc1ccc(S(=O)(=O)C(I)I)cc1,1.15 µM (active),–
CCOC(C=C(C)CCC=C(C)C)OCC,35.4 µM (active),–
Nc1cc([N+](=O)[O-])cc(Cl)c1O,–,inactive
CC(C)CCCC(C)CCO (stereo not given),29.9 µM (active),–
CCN(CC)c1ccc(C=O)cc1,–,inactive
OCC(O)CC(F)(F)C(F)(F)C(F)(F)C(F)(F)C(F)(F)C(F)(F)C(F)(F)C(F)(F)F (stereo not given),–,inactive

Compound,AC50,outcome
C=C(C)C(=O)OCC(F)(F)C(F)(F)C(F)(F)C(F)F,–,inactive
Brc1nc2ccccc2s1,–,inactive
NC(=O)C(F)(F)C(F)(F)C(F)(F)F,–,inactive
O=C(O)CCC(F)(F)C(F)(F)C(F)(F)F,–,inactive
NS(=O)(=O)C(F)(F)C(F)(F)C(F)(F)C(F)(F)C(F)(F)C(F)(F)F,22.6 µM (active) and 24.2 µM (active),–
OCC(F)(F)C(F)(F)C(F)(F)C(F)(F)C(F)(F)C(F)(F)C(F)(F)C(F)(F)CO,30 µM (active),inactive
CC(C)(C)c1cc(CCC(=O)NCCCCCCNC(=O)CCc2cc(C(C)(C)C)c(O)c(C(C)(C)C)c2)cc(C(C)(C)C)c1O,–,inactive
NCC(F)(F)C(F)(F)C(F)(F)C(F)(F)C(F)(F)C(F)(F)F,–,inactive
O=C(O)C(F)(F)OC(F)(F)C(F)(F)OC(F)(F)C(F)(F)OC(F)(F)F,–,inactive
CCN(CC)c1ccc(N=Nc2ccccc2)cc1,11.5 µM (active),–
O=C(O)CCC(F)(F)C(F)(F)C(F)(F)C(F)(F)C(F)(F)C(F)(F)C(F)(F)F,–,inactive
CCN=C1C=CC(=C(c2ccc(N(CC)CC)cc2)c2ccc(N(CC)CC)cc2)c2ccccc21,1.95 µM (active) and 1.7 µM (active),–
CCN(CC)c1ccc(C=O)c(O)c1,32.9 µM (active),–
OCC(F)(F)C(F)(F)C(F)(F)CO,–,inactive
NC(O)(C(F)(F)F)C(F)(F)F,–,inactive
CCOC(=O)CC(=O)C(F)(F)C(F)(F)F,–,inactive
O=C(O)C(F)(F)C(F)(F)C(F)(F)C(F)(F)C(F)(F)C(F)(F)C(F)F,–,inactive
CNS(=O)(=O)C(F)(F)C(F)(F)C(F)(F)C(F)(F)C(F)(F)C(F)(F)C(F)(F)C(F)(F)F,6.3 µM (active) and 8.04 µM (active),–
O=C(Cl)C(F)(F)C(F)(F)C(F)(F)C(F)(F)C(F)(F)C(F)(F)C(F)(F)F,–,inactive
